Structures are written as SMILES. In all, about 360,000 compounds went through this assay and about 3,500 (0.97%) were called active. The full list was thinned out, with actives kept by preference. Unmarked numbers belong to inactive results.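 Rule for the calls: active = activation above a per-plate cutoff, the mean activation of sample wells on that plate plus 3 SD (cut at about 8% in these data); inactive = the rest.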

In this test the target is Melanocortin receptor 4 (Homo sapiens) (UniProt P32245). Kind of test: MC4R agonists recruiting beta-arrestin, primary screen, cell-based, luminescence, agonist arm of biased-ligand search (AID 540308). The following applies: U2OS MC4R beta-arrestin complementation, at 8.9 µM, active compounds read high, percent of melanotan II response, DMSO zero.
Melanocortin receptor 4 (Homo sapiens), sequence (P32245 whole entry, looked up): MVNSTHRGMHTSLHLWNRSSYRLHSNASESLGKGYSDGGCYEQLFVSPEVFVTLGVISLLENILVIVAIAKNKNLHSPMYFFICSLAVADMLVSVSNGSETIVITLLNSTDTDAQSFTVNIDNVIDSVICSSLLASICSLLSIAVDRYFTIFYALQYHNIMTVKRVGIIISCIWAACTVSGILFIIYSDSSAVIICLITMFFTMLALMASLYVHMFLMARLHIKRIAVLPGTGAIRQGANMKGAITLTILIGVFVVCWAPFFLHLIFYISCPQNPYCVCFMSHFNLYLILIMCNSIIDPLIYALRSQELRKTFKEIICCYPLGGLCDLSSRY
Regarding `CCc1ccc2c(c1)NC(=O)C2(C)Cc1ccc(OC(F)(F)F)cc1` (stereo not drawn), the activation was -0.4%.

As for `Cc1ccc([C@H]2C[C@H](O)[C@@H](n3cc(COC(=O)c4ccccc4)nn3)CN2CC2CCCCC2)cc1`, the activation was 1.06%. For `Cc1ccc(F)c(S(=O)(=O)NC(=O)C2(C)CCN2C(=O)c2ccco2)c1` (stereo not drawn), the activation is 0.44%.

Turning to `CCOC(=O)C1CCCN(C(=O)c2ccc(C)c(F)c2)CC1` (stereo not drawn), the activation was -1.19%. As to `Cc1ccc(F)c(S(=O)(=O)NC(=O)C2(C)CCN2C(=O)CCc2cccs2)c1` (stereo not drawn), the activation was 0.83%. For `O=C(Nc1ccon1)c1nc[nH]c1C(=O)NCc1ccccc1` the value was -0.8%; for `COc1ccc(S(=O)(=O)N/N=C\c2ccc(OC)c(COc3ccc(C)cc3[N+](=O)[O-])c2)cc1`, 12.8% (active); for `CC1(C(=O)NS(=O)(=O)c2cccs2)CCN1C(=O)Cc1ccc(-c2ccccc2)cc1` (stereo not drawn), 1.02%. For `CC1(C(=O)NCc2ccc(F)c(F)c2)Cc2c(-c3ccc4c(c3)OCO4)ccnc2O1` (stereo not drawn) the value was -2.86%; for `CC(=O)Nc1cc(-c2cccc(CO)c2)cn2c(-c3cccc(C(F)(F)F)c3)cnc12`, 4.6%; for `COc1cccc(CN2CCC(C(=O)NC(c3ccc4c(c3)OCO4)c3ccccn3)CC2)c1` (stereo not drawn), -1.26%.

With `CCCS(=O)(=O)NC(=O)C1(C)CCN(C(=O)c2sccc2C)C1` (stereo not drawn), the activation is -0.75%. For `CCc1nc2c(OCCOc3ccccc3)cccn2c1N(C)C(=O)c1cccs1` the value was 0.14%; for `COc1ccc(S(=O)(=O)N2CCC(C(=O)OCC(=O)c3ccccc3)CC2)cc1[N+](=O)[O-]`, 31.7% (active); for `COc1cc(C2C(C(=O)Nc3ccc(F)cc3)=C(C)Nc3nc(CCCO)nn32)cc(OC)c1OC` (stereo not drawn), -1.43%.

For `O=C(NC1CCCCCC1)c1cccnc1Sc1ccc(Cl)cc1`, the activation is 10.7% (active). For `O=C(CN1C(=O)/C(=C\c2ccccc2F)SC1=S)Nc1nc2ccccc2s1` the value was 0.77%; for `Cc1ccccc1OCC(=O)Nc1nc(C)c(C(=O)N(C)C)s1`, -2.42%.

Turning to `COC(=O)Cc1ccc(OC2(C)CCN(Cc3ccc4c(c3)OCCO4)C2)cc1` (stereo not drawn), the activation is -0.74%. For `COc1ccccc1N1CCN(c2ncnc3sc(C)c(-c4ccccc4)c23)CC1` the value was 2.5%; for `O=C(Nc1cccc(Cc2ccccc2)c1)Nc1ccc2nc([C@@H]3O[C@H](CO)[C@@H](O)[C@H](O)[C@H]3O)[nH]c2c1`, -0.22%. For `CC1(C(=O)NS(=O)(=O)c2cccc(OC(F)F)c2)CCN1C(=O)COc1ccc(Cl)cc1` (stereo not drawn) the value was -1.09%; for `CCOc1ccc(/C=N/NC(=O)C(C)Sc2ccccn2)cc1OCC` (stereo not drawn), 2.39%; for `Cn1c(Nc2ccc(F)cc2)nc2cc(-c3ccsc3)sc2c1=O`, 2.85%.

Take `COCCNC(=O)C1CCCN(Cc2ccccc2Cl)CC1` (stereo not drawn): the activation was -0.57%.

On to `CSc1ccc(S(=O)(=O)NCc2ccc(Cl)cc2)cc1`, for which the activation was 10.2% (active). For `CC(CNc1ccc([N+](=O)[O-])cc1)NC(=O)c1ccccc1Br` (stereo not drawn) the value was 0.96%; for `COc1ccc(NC(=O)C2(C)Cc3c(-c4cccc(NC(C)=O)c4)ccnc3O2)cc1` (stereo not drawn), -0.48%; for `Nc1nc(CSc2nnnn2-c2ccccc2)nc(Nc2ccccc2)n1`, 3.67%. Turning to `O=C(O)c1cscn1`, the activation was -0.73%.

Turning to `CN(C)CCCOc1ccc(-c2ccc3nccn3c2)cn1`, the activation was -1.74%. For `CC1(C(=O)NCc2ccc3c(c2)OCO3)CCN1CCc1ccccc1` (stereo not drawn) the value was 1.41%. Turning to `Cn1c(NCc2cccnc2)nc2cc(-c3ccc(F)cc3)sc2c1=O`, the activation was 1.42%. As to `Cc1nc2c(OCC(=O)C(C)(C)C)cccn2c1N(C)Cc1cccs1`, the activation was -0.1%. For `CCN(CC)c1ccc(/C=N/NC(=O)CNC(=O)c2cccs2)cc1` the value was -1.48%; for `COc1ccc(CC(N)c2csc(NC(=O)NC(c3ccccc3)c3ccccc3)n2)cc1` (stereo not drawn), 13.1% (active); for `OC[C@@H]1CN(Cc2ccc3c(c2)OCO3)C[C@H](n2cnc3c(NCc4ccco4)ncnc32)O1`, 0.72%. For `CC(=O)N(CN1C(=O)C2CC=CCC2C1=O)c1cccc(Cl)c1` (stereo not drawn) the value was -0.75%; for `Fc1ccc(-c2csc(-c3ccc(C4SCCS4)cc3)n2)cc1F`, 1.21%. For `O=C(CSc1nc2ccccc2c(=O)[nH]1)Nc1nc(-c2ccc(Br)cc2)cs1` the value was 0.03%; for `O=C(Nc1ccc(S(=O)(=O)Nc2nccs2)cc1)c1cc(-c2ccncc2)nc2ccccc12`, 1.73%. Consider `CC1(Cc2cccc(C#N)c2)C(=O)Nc2ccc(-c3cccc(C(F)(F)F)c3)cc21` (stereo not drawn), for which the activation is 1.34%.

Consider `Clc1ccc(Nc2ncnc3c2nnn3Cc2ccccc2)cc1`, for which the activation was 19.9% (active). For `O=C(CSc1nc2ccccc2c(=O)n1Cc1ccc(F)cc1)NCC1CCCO1` (stereo not drawn) the value was -0.86%; for `COC(=O)c1ccc(NCc2cc(O)ccc2O)cc1`, -1.55%; for `COc1cccc(CNC(=O)c2nnn(CC(=O)Nc3cc(Cl)ccc3C)c2N)c1`, 11.7% (active).

In the case of `COc1ccccc1NC(=O)Nc1nc(CC(=O)Nc2ccccc2F)cs1`, the activation is -1.3%.

In the case of `COc1ccc(/C=N/NC(=O)Nc2ccc3nsnc3c2)c(OC)c1`, the activation is 13.5% (active). For `Cc1cccnc1CC(C)NC(=O)c1cc(COc2cncc(Cl)c2)on1` (stereo not drawn) the value was 0.62%. For `CS(=O)(=O)Nc1cccc(-c2cn3ccccc3n2)c1` the value was -3.26%; for `CCOC(=O)c1cccc(NC(=O)c2ccc(F)cc2F)c1`, -1.66%.

Consider `C=CCC(NC(=O)Cc1ccccc1)C(=O)NCCC` (stereo not drawn), for which the activation was -0.94%. As for `Cc1cc(=O)oc2c3c(cc(OCC(=O)NCC(O)c4ccccc4)c12)OC(C)(C)CC3` (stereo not drawn), the activation is 2.2%. Regarding `Clc1ccc2nc(-c3ccccc3)nc(C(Cl)Cl)c2c1`, the activation was 1.35%.

Regarding `CCCC(=O)N1CCC1(C)C(=O)Nc1ccc(-n2cncn2)cc1` (stereo not drawn), the activation is 0.24%. For `CN(C)CCNC(=O)c1ccc(-c2cn3c(-c4ccc(Oc5ccccc5)cc4)cnc3cn2)cc1` the value was 1.4%; for `O=C(Nc1ccc(N2CCOCC2)cc1)c1cccc2c(-c3ccc(F)c(F)c3)coc12`, 3.52%; for `CCNC(=O)C1CCCN(C(=O)c2cc(F)ccc2C)CC1` (stereo not drawn), 1.6%. For `CC1(C(=O)NCc2ccc3c(c2)OCO3)CCN1C(=O)Cc1cccs1` (stereo not drawn) the value was 0.72%.

Turning to `CCCCNc1nc2c(c(=O)n(C)c(=O)n2C)n1Cc1cccc(OC)c1`, the activation was -2.77%. For `CCC(=O)c1ccc(OCC(=O)Nc2ccc(N3CCCCC3)cc2)cc1`, the activation is 3.06%.

Turning to `CC(C)CN1CCC1(C)C(=O)Nc1ccc(OC(F)F)cc1` (stereo not drawn), the activation was 0.55%. On to `CCN1CCN(CCNC(=O)c2ccc(/C=C3/Sc4ccccc4N(Cc4cccc(C)c4)C3=O)cc2)CC1`, for which the activation is 13.8% (active). As for `COc1ccccc1NC(=O)Nc1nnc(Cc2ccc(F)cc2)s1`, the activation is 13.2% (active). For `O=C(NC1CC1)c1cccc(Br)c1` the value was -2.46%.

Regarding `COC(=O)Cn1nc(-c2ccccc2)c2cc(Cl)ccc21`, the activation is -2.4%. For `CCCOC(=O)c1[nH]c2c(c1C)C(=O)CC(c1cccs1)C2` (stereo not drawn) the value was -0.13%; for `COc1ccc(-c2ccc(C(=O)NC(C)C)c3occc23)c(C)c1`, 1.66%.

With `Cc1cccc(-c2cnc(C(O)c3cc(C)cc(C)c3)[nH]2)c1` (stereo not drawn), the activation is -1.6%. For `CCOC(=O)c1ccc(NC(=O)c2nc[nH]c2C(=O)NCc2ccccc2)cc1` the value was 8.44% (active). For `Cc1ccc(Nc2nc(N)nc(CSc3nnc(C)s3)n2)cc1` the value was -0.99%; for `Cc1ccnc(N2C(=O)c3ccc([N+](=O)[O-])cc3C2=O)c1`, -1.22%; for `CC(C)Cc1ccc(-c2cc3nc(NCc4cccc(Cl)c4)ccn3n2)cc1`, -1.5%. `Cc1ccc(-c2cnc(C(O)c3cccc(C)c3C)[nH]2)cc1` (stereo not drawn): the activation is -0.77%. For `C/C(=N\NC(=O)CSc1nc2ccccc2c(=O)n1-c1ccccc1C)c1cccs1` the value was -1.88%; for `O=C(NCCc1c[nH]c2ccc(Cl)cc12)c1ccc([N+](=O)[O-])cc1`, 10.4% (active); for `Cc1ccc2nc(-c3ccc(SCC(=O)Nc4cc(C)on4)nc3)[nH]c2c1`, -0.33%. For `Cc1[nH]c2ccccc2c1C(=O)COC(=O)c1c(-c2ccccc2)noc1C` the value was -0.48%; for `COc1ccc(-c2cc(NC=O)c3ncc(-c4ccccc4)n3c2)cc1OC`, 21.5% (active); for `Cc1noc(C)c1-c1ccc(C(=O)NCc2ccncc2)c2occc12`, -0.03%. Consider `Brc1ccc(-c2csc(N/N=C/c3cccnc3)n2)cc1`, for which the activation is 11.6% (active).

With `Cc1ccc(CCC(=O)Nc2ncc(Cc3cc(Cl)ccc3Cl)s2)o1`, the activation is 10.3% (active). `CC1(C(=O)NS(=O)(=O)c2cccc(OC(F)F)c2)CCN1C(=O)C1CC1` (stereo not drawn): the activation is -1.02%. For `CC(C)NC(=O)CCCn1c(=S)[nH]c2cc3c(cc2c1=O)OCO3` the value was -1.77%; for `CC1(C(=O)Nc2cccc3c2CCCC3)CCN1C(=O)CCc1ccc(Cl)cc1Cl` (stereo not drawn), 1.71%; for `CC(=O)NN=C(C)c1ccc(NC(=O)C2CC2)cc1`, -0.71%. Regarding `CC(C)c1ccc2c(c1)c(SC(C)(C)C)c(CC(C)(C)C(=O)O)n2Cc1ccc(Cl)cc1`, the activation is 15.9% (active). `CC(=O)NC(c1ccccc1)c1nc(-c2ccccc2C)cs1` (stereo not drawn): the activation is 0.3%.
